Most compounds without a hit are left out; they make up all but 6.1% or so of the library.
D1 ag = agonists of human D1 dopamine receptor; activation, % at 2 µM; hit rate 1% among 360,000; HEK293 T-REx D1 cells, calcium flux, agonist mode; in the data active = activation above about 30%; also: 0% is about no effect
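Agonism was scored from calcium flux recorded over 180 s (1 read/s) after pintool compound addition, following a 10-cycle baseline. Cells were inducible force-coupled HEK293 TREx D1, plated overnight at 30 C and loaded with no-wash calcium dye.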
D3 ag = D3 dopamine receptor (human) agonism. max activation, %. AID 652048. P35462. hit rate 0.58% among 410,000. D3R DiscoveRx beta-arrestin cells, luminescence, 90 min; in the data active = max activation above about 30%; also: 0% is about no effect
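Agonist mode: compounds and dopamine controls were applied to plated cells for 90 min at 37 degrees C after an overnight attachment at 1500 cells/well. Luminescent read-out followed 30 - 60 minutes at room temperature with DiscoveRx detection reagent.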
DRD3 antagonist = blocks the human D3 dopamine receptor. D3R cells, DiscoveRx beta-arrestin luminescence, antagonist mode; stronger effect = lower value. max response, negative = inhibition, %. hit rate 2.5% among 360,000. AID 652054; in the data active = max response below about -50%; also: % is scaled to controls: 0 for no effect and ±100 for the full control effect
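Cells plated overnight at 1500 cells/well, then exposed to library compounds with dopamine controls for 90 minutes at 37 degrees C. DiscoveRx reagent added for 30–60 minutes at room temperature; luminescence read, quantitative HTS format.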
ERG Ets-DNA blk = ERG Ets/DNA interaction inhibition; fluorescence polarization, His-ERG Ets domain / labelled DNA; Potency, µM (titrated, usually from 76.9 µM), inactives show top-dose FP activity, negative = inhibition, usual class: inhibitors; hit rate 0.028% among 370,000; AID 624246; active = well fitted inhibition curve with a large enough effect in the polarisation, with a control signal flat; the % refers to the polarisation;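 also: polarization taken with two DNA probes labelled with fluorescein and Texas red; potency is read from the fitted curve at half-maximal effect; % of control where 0% means no effect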
Target sequence (P11308 whole entry, looked up, the tested form may be a part): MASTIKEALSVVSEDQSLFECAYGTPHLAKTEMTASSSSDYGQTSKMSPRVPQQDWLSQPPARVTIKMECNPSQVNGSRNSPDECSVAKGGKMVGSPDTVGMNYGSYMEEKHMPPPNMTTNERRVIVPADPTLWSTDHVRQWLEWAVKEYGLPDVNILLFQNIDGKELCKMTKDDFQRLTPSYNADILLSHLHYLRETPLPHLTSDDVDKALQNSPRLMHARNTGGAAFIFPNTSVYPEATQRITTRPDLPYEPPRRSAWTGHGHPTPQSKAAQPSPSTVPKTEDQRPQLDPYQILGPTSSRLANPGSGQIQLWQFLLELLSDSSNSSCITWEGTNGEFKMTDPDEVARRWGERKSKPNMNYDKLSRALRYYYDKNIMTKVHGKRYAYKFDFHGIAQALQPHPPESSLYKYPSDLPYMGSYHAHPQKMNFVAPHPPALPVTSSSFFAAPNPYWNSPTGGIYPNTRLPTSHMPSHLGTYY
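His-tagged ERG Ets domain (1 uM in the protein solution; 300mM KCl, 50mM Tris-HCl, 1mM EDTA, 1mM DTT, pH 7.5) received compound, then a probe mix of 5 nM fluorescein-DNA and 100nM Texas-615-DNA. Fluorescence polarization was read for both dyes.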
D1 antagonist = blocks dopamine activation of the human D1 receptor | AID 504652 | HEK293 TREx D1 cells, calcium flux, dopamine EC80; stronger effect = lower value | P21728 | hit rate 3.2% among 360,000 | activity change, negative = inhibition, % at 10 µM; in the data active = activity change below about -30%; also: % is scaled to controls: 0 for no effect and ±100 for the full control effect
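Calcium flux readout: force-coupled, inducible Hek293 Trex D1 line, cells induced overnight at 30 C with tetracycline, dye-loaded 30–90 min at RT. Antagonism scored against EC80 dopamine challenge given 180 s after compound.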
D1 potentiator = potentiators of human D1 dopamine receptor. P21728. HEK293 TREx D1 cells, calcium flux, dopamine EC20 potentiation. potentiation, % at 10 µM. hit rate 0.036% among 360,000. AID 504651; in the data active = potentiation above about 30%; also: 0% is about no effect
* = called active by the depositor; ? = inconclusive; · = no result given; ! = repeats disagree.

SMILES	D1 ag	D3 ag	DRD3 antagonist	ERG Ets-DNA blk	D1 antagonist	D1 potentiator
CN(C/C=C/c1ccccc1)Cc1cccc2ccccc12	0	-89	-100*	4%	16	1
CCOC1=C2CN(S(=O)(=O)c3ccc(C)cc3)C(c3cccc(Cl)c3)CC2N(S(=O)(=O)c2ccc(C)cc2)C(c2ccncc2)C1 (stereo not given)	·	-13	-20	·	·	·
C/C(=C\C=C(C#N)C#N)c1cc(C#N)c(N)o1	63*	-9	-26	117%	21	-9
CCn1c(-c2ccsc2)nc2c1c(=O)[nH]c(=O)n2Cc1ccccc1	1	-4	-22	0%	-52*	-5
CCC1CN(CC(=O)NCc2cccc(Br)c2)c2ccccc2S1 (stereo not given)	1	0	·	4%	-35*	-4
Cc1noc(C)c1S(=O)(=O)N1CCCC(C(=O)NCCc2ccc(Cl)cc2)C1 (stereo not given)	1	1	-72*	8%	6	6
O=c1oc2ccccc2c(Nc2cccc3ccccc23)c1[N+](=O)[O-]	1	-2	-63*	-12%	5	-8
CCCn1nc([N+](=O)[O-])c(C(C#N)c2nc3ccccc3o2)c(Cl)c1=O (stereo not given)	-1	-6	-61*	11%	4	-4
Cc1cc(C(=O)N2CCCC(N3CCN(c4cccc(C(F)(F)F)c4)CC3)C2)no1 (stereo not given)	0	-1	14	9%	4	-8
CC1CC(C)CN(C(=O)COC(=O)c2ccc3c(c2)C(=O)N(Cc2ccco2)C3=O)C1 (stereo not given)	2	2	-1	-4%	6	0
Cc1ccc(C(=O)C2CCN(CC(=O)Nc3ccccc3C)CC2)cc1	1	-15	?	-2%	-9	-10
CN(C)S(=O)(=O)N1CCC(Oc2ccc(C(=O)N3CCCCCC3)cc2)CC1	·	3	-2	·	·	·
O=C(NCc1cccc(Cl)c1)c1ccc(NC(=O)N2CCSc3ccccc32)cc1	1	1	·	-2%	8	-2
COC(=O)c1scc(S(=O)(=O)c2ccccc2)c1N	5	-2	-9	10%	5	1
Cc1ccsc1C(=O)OCC(=O)Nc1cccc(S(=O)(=O)NC2=NCCCCC2)c1	5	3	19	-2%	-42*	1
O=C(c1ccco1)N1CCN(S(=O)(=O)c2ccc([N+](=O)[O-])cc2)CC1	3	-1	3	-11%	-34*	0
COc1ccc(C(=O)NC(CC(C)C)C(=O)O)cc1OC (stereo not given)	2	1	-8	-1%	-1	0
Cc1cc(=O)oc2c(C)c(OC(C)C(=O)NCCCN3CCCC3=O)ccc12 (stereo not given)	4	-5	8	3%	-3	0
COC(=O)c1sccc1S(=O)(=O)NC(C)c1cnn(-c2ccc(OC)cc2)c1C (stereo not given)	3	-18	0	-12%	-50*	1
CC(=O)c1c(C)nn(CC(O)COc2ccc3ccccc3c2)c1C (stereo not given)	19	2	10	1%	-25	-3
COc1ccc(S(=O)(=O)NCC2CCCN(Cc3ccccc3Cl)C2)cc1 (stereo not given)	4	-15	-52*	-8%	-5	-3
CCN(CC)CCSc1c(C(C)C)cnc2c1c(=O)n(C)c(=O)n2C	-1	-4	·	10%	-4	0
CCOC(=O)c1c(C)[nH]c(C(=O)COC(=O)C2(C)CC2(Cl)Cl)c1C (stereo not given)	6	45*	54	-5%	-11	3
CCN(CC)S(=O)(=O)c1cccc(NC(=O)CN(C)Cc2cccc(OC)c2)c1	3	-5	-21	-4%	-6	-12
CCN(c1ccccc1)S(=O)(=O)c1ccc(Cl)c(C(=O)OCC(=O)NC(=O)C(C)C)c1	4	2	25	-7%	-34*	-1
SMILES	D1 ag	D3 ag	DRD3 antagonist	ERG Ets-DNA blk	D1 antagonist	D1 potentiator
O=c1[nH]c(=O)n(Cc2ccco2)c2c1C(C(F)(F)F)(C(F)(F)F)N=C(CCC1CCCCC1)N2	26	-5	-28	3%	23	-5
Cc1oc(-c2ccc(Cl)cc2)nc1CN1CCC(C(=O)NCCCN2CCCC2=O)CC1	2	4	0	19%	3	-5
Cn1c(Cl)c(/C=N/OC(=O)c2ccc(Cl)cc2)c2ccccc21	2	-7	-69*	-5%	6	-6
O=S(=O)(c1ccc(Oc2ccc(Cl)cc2)c(S(=O)(=O)N2CCCCC2)c1)N1CCCCC1	0	-12	-18	-2%	-3	-5
COc1ccc(-c2ccc3c(c2)C2CC3CCN2Cc2ccc(OC(F)(F)F)cc2)cc1 (stereo not given)	·	-24	0	22%	·	·
COc1ccccc1CNC(=O)COC(=O)C1CCN(S(=O)(=O)c2c(Cl)cccc2Cl)CC1	·	1	-3	-5%	·	·
COc1ccc(C[C@H]2CN3C(=NC[C@@H]3C(C)C)N2CCNC(=O)CCC2CCCCC2)cc1	-4	-64	?	-3%	-10	-3
CCN1CCN(c2cc(C)c3cc(NC(=S)NCCCN4CCc5ccccc5C4)ccc3n2)CC1	1	-20	-87*	20%	4	-1
CCN1CCN(C(=S)c2ccc(O)cc2)CC1	1	-2	-1	-15%	2	-1
COc1ccncc1-c1ccccc1C1=CC(=O)CC(C)(C)C1=O	·	0	-13	·	·	·
COc1ccccc1CC(NC(C)=O)C(=O)NC1CCN(C(=O)Nc2ccc(F)cc2)CC1 (stereo not given)	1	5	11	12%	3	1
FC(F)(F)c1ccccc1NC(=S)N1CCN(Cc2ccc3c(c2)OCO3)CC1	13	-12	14	2%	-11	2
CCOC(=O)Nc1cccc(OCC(=O)Nc2ccc3c(c2)CCC3)c1	·	4	-6	10%	·	·
COc1ccc(-c2nc(-c3ccccc3OC)no2)cc1OC	7	-18	-29	-2%	-36*	0
CCCn1c(C(C)Nc2nc(-c3cccc(Br)c3)cs2)nc2ccccc21 (stereo not given)	1	31*	14	0%	14	1
CCN(CC)S(=O)(=O)c1cc(C(=O)Nc2cccnc2)ccc1Cl	1	12	15	-2%	·	-1
O=C1C[C@@H]2c3c(cccc3CN1Cc1ccccc1F)C[C@@H](O)[C@H]2O	·	49*	0	-11%	·	·
Cc1cc2ccccc2n1CCNC(=O)C(C)(C)C	1	-5	-11	22µM*	-7	-1
O=Cc1ccccc1-n1cccn1	2	5	4	4%	-33*	-1
CCOc1cc2c(c3c1C(c1ccccc1)N(S(=O)(=O)c1ccc(C)cc1)C3)C(=O)C=CC2=O (stereo not given)	·	-17	-115*	·	·	·
O=c1c2ccccc2nc2n1CCS2(=O)=O	0	13	?	-2%	-17	-6
CCC(C)N1CCN(C(=O)c2cc(OC)cc(OC)c2)CC1 (stereo not given)	5	-5	-12	3%	1	-1
CCOC(=O)C1=C(CSc2nccn2C)NC(=O)NC1c1cc(C)ccc1C (stereo not given)	0	-9	-3	-4%	-20	-13
